As a reminder, the inhibition is the change of the read-out against control, counted positive when it falls.

The structures appear in SMILES notation. Among all 220,000 compounds or so, about 930 (0.42%) were called active. Cut-off read from the data, not from the text of the source: active = inhibition above about 50%; inactive = the rest. Many of the other results were omitted from the sample, so actives are more common in it than they were.

Glycoprotein 42 (Epstein-Barr virus (strain AG876)), sequence (Q1HVG2 whole entry, looked up): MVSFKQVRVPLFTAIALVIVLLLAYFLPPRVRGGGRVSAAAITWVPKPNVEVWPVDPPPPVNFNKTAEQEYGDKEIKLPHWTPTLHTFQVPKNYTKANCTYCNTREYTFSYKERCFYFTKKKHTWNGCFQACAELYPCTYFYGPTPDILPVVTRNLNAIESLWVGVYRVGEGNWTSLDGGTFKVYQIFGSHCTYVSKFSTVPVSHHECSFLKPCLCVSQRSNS

This assay has as its target Glycoprotein 42 (Epstein-Barr virus (strain AG876)) (UniProt Q1HVG2). Briefly: EBV glycoprotein 42 binding blockers – biochemical, uHTS, fluorescence polarization, primary screen (AID 1085). Conditions: Fluorescence polarization binding assay, mP read-out; stronger effect = higher value; tested at 21.74 µM. In general terms: In fluorescence polarisation assays a small probe gives low polarisation when free and higher when bound to something large.
Regarding `O=C1NC(=O)N(c2ccc(F)cc2)C(=O)/C1=C/c1ccc2c(c1)CCCN2Cc1ccccc1`, the inhibition was 187% (active).
Take `CN(C)CC1Oc2ccccc2OC1(O)c1ccccc1` (stereo not given): the inhibition is -12% (inactive).
As for `O=c1[nH]c(=O)n(CCc2ccccc2)c(O)c1/C=N/N1CCOCC1`, the inhibition is -16.8% (inactive).
Under `Cc1cccc(N2C(=O)NC(=O)/C(=C\c3cnn(-c4ccccc4)c3)C2=O)c1` stands -3.6% (inactive); under `O=C1NC(=O)N(c2ccccc2)C(=O)/C1=C/c1ccc([N+](=O)[O-])s1`, -9.65% (inactive).
